Data published in PubChem BioAssay AID1645855 (Buhrlage Lab, Dana-Farber Cancer Institute and Novartis …, 2021).
The whole screen tested about 47,000 compounds, of which about 3,100 (6.6%) were called active. Many of the other results were omitted from the sample, so actives are more common in it than they were. Values without a mark were called inactive. Cut-off read from the data, not from the text of the source: active = inhibition above about 30%; inactive = the rest.

biological target: Ubiquitin carboxyl-terminal hydrolase 17-like protein 5 (Homo sapiens) (UniProt A8MUK1); assay: blocks human USP17 ubiquitin-rhodamine cleavage (AID 1645855); conditions: purified USP17, Ub-rhodamine cleavage fluorescence, 3 h; at 50 µM; active compounds read high
Sequence (A8MUK1 whole entry, looked up): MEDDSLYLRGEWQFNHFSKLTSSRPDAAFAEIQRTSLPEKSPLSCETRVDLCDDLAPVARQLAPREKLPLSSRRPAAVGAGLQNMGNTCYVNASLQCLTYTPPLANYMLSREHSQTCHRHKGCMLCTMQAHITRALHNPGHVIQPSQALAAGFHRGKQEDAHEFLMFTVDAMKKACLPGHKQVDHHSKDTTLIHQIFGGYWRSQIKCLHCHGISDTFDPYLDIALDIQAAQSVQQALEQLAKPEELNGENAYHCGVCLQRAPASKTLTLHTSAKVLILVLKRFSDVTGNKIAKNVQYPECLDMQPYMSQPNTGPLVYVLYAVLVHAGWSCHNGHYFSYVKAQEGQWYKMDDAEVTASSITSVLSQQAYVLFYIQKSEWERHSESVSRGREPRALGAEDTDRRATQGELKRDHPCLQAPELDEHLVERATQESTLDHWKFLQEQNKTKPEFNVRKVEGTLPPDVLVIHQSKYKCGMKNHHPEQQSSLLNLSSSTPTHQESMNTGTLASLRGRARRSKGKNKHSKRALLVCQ

Q: Which inhibition does the source give for CC(C(=O)NCCCN1CCOCC1)C1CCN(C(=O)c2cc3ccccc3[nH]2)CC1 (stereo unspecified) here?
A: -0.784%

Q: CC(=O)N1CC2(CCN(C(=O)c3ccncc3)CC2)Nc2ccccc21 was tested. Which inhibition did it give?
A: -3.13%

Q: With Cc1ccc2[nH]cc(C(C(=O)O)N3CCN(c4ccc(C(F)(F)F)cn4)CC3)c2c1 (stereo unspecified) as the molecule, how does the inhibition read?
A: -4.78%

Q: With Cc1cc(OCC(=O)Oc2ccc(-n3cnnn3)cc2)cc(C)c1Cl as the molecule, how does the inhibition read?
A: -0.253%

Q: How did the inhibition turn out when Cc1ccccc1NC(=O)Cc1csc2nc(-c3ccc(F)cc3)cn12 was run?
A: 86% (active)

Q: For Cn1cnnc1SCC(=O)Nc1ccc(N2CCOCC2)c(Cl)c1, which inhibition is on record?
A: -11.6%

Q: Which inhibition does the source give for COc1cccc(NS(=O)(=O)c2ccc(-c3coc(C)n3)cc2)c1 here?
A: 0.103%

Q: How did the inhibition turn out when O=c1c2ccccc2ncn1Cc1noc(-c2ccccc2F)n1 was run?
A: -0.0976%

Q: How did the inhibition turn out when COc1ccc(C(=O)NCC(=O)Nc2nc3ccccc3[nH]2)c(C)c1 was run?
A: 46.9% (active)

Q: With Cn1c(=O)c(N2CCC(C(=O)NCc3ccc(F)cc3)CC2)nc2cccnc21 as the molecule, how does the inhibition read?
A: 16.8%

Q: For c1coc(CNc2nc(Nc3cccc4ccccc34)nc3ccccc23)c1, which inhibition is on record?
A: 83.4% (active)

Q: With COc1ccc(-c2nc(C3CC(=O)N(c4ccccc4)C3)no2)cc1 (stereo unspecified) as the molecule, how does the inhibition read?
A: 7.38%

Q: How did the inhibition turn out when Cc1nc(NCc2ccco2)nc2c1COCC21CCN(C(=O)C(C)(C)C)C1 (stereo unspecified) was run?
A: -22.1%

Q: How did the inhibition turn out when COc1ccc(CC(=O)Nc2ccc3c(c2)CCC3)cc1S(=O)(=O)N1CCOCC1 was run?
A: -13.3%

Q: For Cc1c(Cl)cccc1NC(=O)CCn1cnc2ccccc2c1=O, which inhibition is on record?
A: 55.3% (active)

Q: CCCOc1ccc(-c2csc3ncn(CCc4ccccc4)c(=O)c23)cc1 was tested. Which inhibition did it give?
A: 13.1%

Q: Which inhibition does the source give for CCC1(C)Cc2c(sc3nc(SCC(=O)NCCc4ccccc4)nc(N)c23)CO1 (stereo unspecified) here?
A: -6.11%

Q: O=C(CCc1csc(NC(=O)c2ccc(=O)[nH]c2)n1)NCCc1c[nH]c2ccccc12 was tested. Which inhibition did it give?
A: 36.5% (active)

Q: How did the inhibition turn out when C=C1CCC2[C@](C)(CCC[C@]2(C)C(=O)OC)[C@H]1CCc1ccoc1C[N+](C)(C)Cc1ccccc1 (stereo partly specified) was run?
A: 31.1% (active)

Q: With O=C(c1cccnc1)N1CCN(c2cc(-c3ccccc3)[nH]n2)CC1 as the molecule, how does the inhibition read?
A: -26.3%

Q: Which inhibition does the source give for CCN(CC)c1ccc(NC(=O)Nc2ccc(OCc3ccccc3)cc2)cc1 here?
A: 7.88%

Q: CN(Cc1cccnc1)Cc1ccc(N2CCC(NC(=O)c3ccc4c(c3)OCO4)CC2)nc1 was tested. Which inhibition did it give?
A: -12%

Q: How did the inhibition turn out when CN(CCc1ccccc1)c1nccc(N2CCN(C(=O)c3csc(-c4cccnc4)n3)CC2)n1 was run?
A: 19.2%

Q: Which inhibition does the source give for Cc1nc(-c2cccc(S(=O)(=O)Nc3ccccc3C)c2)no1 here?
A: -1.13%

Q: With CC(CCc1ccccc1)NC(=O)/C=C/c1cccc([N+](=O)[O-])c1 (stereo unspecified) as the molecule, how does the inhibition read?
A: 6.91%

Q: CNC(=O)c1cc(-c2ccccc2)c(N2CCOCC2)s1 was tested. Which inhibition did it give?
A: 2.58%

Q: How did the inhibition turn out when COc1ccc(-c2[nH]c3ccccc3c2SCCNC(=O)c2ccc(S(=O)(=O)N3CCOCC3)cc2)cc1 was run?
A: 56.7% (active)

Q: With CC(=O)O[C@H]1CC[C@]2(C)[C@H]3Cc4c(cc(-c5cccnc5)oc4=O)O[C@]3(C)CC[C@H]2C1(C)C as the molecule, how does the inhibition read?
A: 1.11%

Q: Which inhibition does the source give for CN1CC2(COc3ccccc31)CN(S(=O)(=O)c1ccc3c(c1)OCO3)CCO2 (stereo unspecified) here?
A: -2.79%

Q: For CCCOc1ccc(C2CN3C(=O)N(c4cccc(C(C)=O)c4)C(=O)[C@]3(C)c3[nH]c4ccccc4c32)cc1OCC (stereo partly specified), which inhibition is on record?
A: 2.94%

Q: With COc1ccccc1CNC(=O)c1ccc2c(c1)CCN2C(=O)C1CC1 as the molecule, how does the inhibition read?
A: -10.3%

Q: With Cc1ccc(Cn2c(C(=O)O)c(CNC(C)CCc3ccccc3)c3ccccc32)cc1 (stereo unspecified) as the molecule, how does the inhibition read?
A: -1.67%

Q: Which inhibition does the source give for COc1ccccc1CNC(=O)c1c(O)c2cccnc2n(-c2ccccc2)c1=O here?
A: -4.34%

Q: With CC(=O)CSc1nnc(-c2ccccc2Br)o1 as the molecule, how does the inhibition read?
A: 2.6%

Q: How did the inhibition turn out when O=C(Cc1ccccc1)N1CCN(c2ccc(N3CCCC3)nn2)CC1 was run?
A: 15%

Q: Which inhibition does the source give for O=C(Nc1ccc(-c2nc3cnccc3o2)c(O)c1)c1ccc(-c2ccccc2)cc1 here?
A: 2.32%

Q: Which inhibition does the source give for Cc1ccn2c(NCCc3ccccc3)c(-c3ccc(O)cc3)nc2c1 here?
A: 20.5%

Q: How did the inhibition turn out when Cc1ccc(CC(=O)N2CCN(C(=O)c3cc(-c4ccccn4)n[nH]3)CC2)cc1 was run?
A: -21.8%

Q: CCOC(=O)c1[nH]c2cc(OC)c(OC)cc2c1NC(=O)c1cc2cccc(OC)c2o1 was tested. Which inhibition did it give?
A: -23.6%

Q: With O=C(CSc1ncnc2c1oc1ccccc12)NC1CCCC1 as the molecule, how does the inhibition read?
A: 61.3% (active)

Q: With O=C(CC1C(=O)OCCN1Cc1ccccc1)Nc1cccc(F)c1 (stereo unspecified) as the molecule, how does the inhibition read?
A: -10.1%

Q: CCn1nccc1C1CCCN1C(=O)Nc1ccc(Cl)cc1 (stereo unspecified) was tested. Which inhibition did it give?
A: 1.51%

Q: NC(=O)CN1C(=O)CO[C@H]2CN(Cc3ccc(F)c(F)c3)C[C@H]21 was tested. Which inhibition did it give?
A: -11.3%

Q: Which inhibition does the source give for CC1=C2C[C@@H]3C(CN4CCN(c5ccccn5)CC4)C(=O)O[C@@H]3C[C@@]2(C)CCC1 (stereo partly specified) here?
A: -3.81%

Q: How did the inhibition turn out when O=C(c1ccc(N2CCCC2)nn1)N1CCN(c2ccccn2)CC1 was run?
A: -6.98%

Q: Which inhibition does the source give for COc1ccc(C(NC(=O)CN(C)Cc2ccc3c(c2)OCO3)c2ccccc2)cc1 (stereo unspecified) here?
A: 35.3% (active)

Q: With O=C(Nc1ccccc1[N+](=O)[O-])N1CCN(c2ccc3nnc(-c4ccccc4)n3n2)CC1 as the molecule, how does the inhibition read?
A: 12.5%

Q: How did the inhibition turn out when O=c1oc2cccnc2n1Cc1ccccc1F was run?
A: 13%

Q: How did the inhibition turn out when Cc1cc(C)n(-c2ccc(C(=O)Nc3ccccc3C(C)C)nn2)n1 was run?
A: 29.7%

Q: How did the inhibition turn out when O=C(CCc1nnc2ccc(N3CCCCC3)nn12)NCCC1=CCCCC1 was run?
A: 1.2%

Q: How did the inhibition turn out when O=C(Nc1cc(Cl)ccc1F)c1cnc(-c2ccccc2)nc1-c1ccncc1 was run?
A: -172%

Q: COc1ccc(NC(=O)CCN2C(=O)c3cccnc3Sc3ccccc32)cc1 was tested. Which inhibition did it give?
A: 0.608%

Q: How did the inhibition turn out when N#Cc1ccccc1NC(=O)c1cccc2c1SCCC2=O was run?
A: 8.87%

Q: For Cc1ccc(C)c(S(=O)(=O)N2CCC(c3nc(C(=O)N(C)C)c(C)o3)CC2)c1, which inhibition is on record?
A: -7.71%

Q: For COc1ccc(C(=O)Nc2ccc(N)cn2)cc1, which inhibition is on record?
A: 12%

Q: Which inhibition does the source give for CCC(C(=O)Nc1ccc(-c2cn3cccnc3n2)cc1)c1ccccc1 (stereo unspecified) here?
A: 45.8% (active)

Q: Which inhibition does the source give for COCCCNC(=O)[C@H](Cc1ccccc1)NC(=O)N1CCn2c1nc1ccccc12 here?
A: -0.405%

Q: For CN(C(=O)c1ncccn1)[C@H]1CC[C@@]2(C)C[C@H](c3ccccc3)C[C@](C)(O2)[C@@H]1O, which inhibition is on record?
A: 3.44%

Q: With Cc1nc(-c2ccc(C(=O)NCc3ccc4c(c3)OCO4)cc2)cs1 as the molecule, how does the inhibition read?
A: 29.5%

Q: Which inhibition does the source give for O=C(NCCc1ccc(F)cc1)N1CC[C@@H]2CN(Cc3ccncc3)S(=O)(=O)[C@@H]2CC1 here?
A: -15.9%

Q: O=c1c2[nH]c3ccc(Cl)cc3c2ncn1Cc1cccnc1 was tested. Which inhibition did it give?
A: -5.96%

Q: How did the inhibition turn out when Cc1cccc(-c2nnc(-c3cccc(S(=O)(=O)N4CCCC4)c3)o2)c1 was run?
A: 6.44%

Q: O=C(CSc1ncc(-c2ccc(F)cc2)[nH]1)N1CCCC1 was tested. Which inhibition did it give?
A: 2.63%

Q: With Cc1c(-c2nn3c(-c4ccco4)nnc3s2)cccc1[N+](=O)[O-] as the molecule, how does the inhibition read?
A: 67.4% (active)

Q: Which inhibition does the source give for Cc1nnc(C(=O)Nc2ccc(C(=O)NCc3ccccc3C)cc2)s1 here?
A: 68.1% (active)

Q: With COc1cccc(N2CCN(C(=O)CCC3=NS(=O)(=O)c4ccc(C)cc4N3)CC2)c1 as the molecule, how does the inhibition read?
A: -26.5%

Q: Which inhibition does the source give for O=C(Nc1ccccc1F)C1CCCN(c2nnc3ccccn23)C1 (stereo unspecified) here?
A: 4.67%

Q: How did the inhibition turn out when COc1cc(NC(=O)c2noc3c2CCc2sccc2-3)cc(OC)c1 was run?
A: 48.3% (active)

Q: CC(C)Cc1cc(-c2nn3c(-c4ccccc4Cl)nnc3s2)n[nH]1 was tested. Which inhibition did it give?
A: 42.6% (active)

Q: How did the inhibition turn out when CCOc1ccc(Nc2nc(O)c(CC(=O)Nc3cccc(C)c3)s2)cc1 was run?
A: 7.74%

Q: For CC(=O)c1cccc(NC(=O)c2cccc(-c3nc(-c4ccccc4)no3)c2)c1, which inhibition is on record?
A: 1.73%

Q: With Cc1c(CC(=O)NCC(=O)O)c(=O)oc2c(C)c(O)ccc12 as the molecule, how does the inhibition read?
A: -3.52%

Q: For COc1ccc(CCNC(=O)CSc2cn(CCNC(=O)c3ccccc3C)c3ccccc23)cc1OC, which inhibition is on record?
A: 18.8%

Q: Which inhibition does the source give for Cc1ccc(Cn2c(C)c(CNCCC3=CCCCC3)c(C(=O)O)c2C)cc1 here?
A: 7.92%

Q: With O=C(COC(=O)c1ccc(F)c(S(=O)(=O)N2CCOCC2)c1)NCc1ccc2c(c1)OCO2 as the molecule, how does the inhibition read?
A: 16.1%

Q: With CC(C)c1ccc(NC(=O)CCC(=O)N(c2ccccc2)c2ccccc2)cc1 as the molecule, how does the inhibition read?
A: 6.5%

Q: How did the inhibition turn out when Cn1c(CCN2CCCC2)nc2cc(NS(=O)(=O)c3ccccc3)ccc21 was run?
A: 60.7% (active)

Q: With CC(=O)N1c2ncnn2C(c2ccc(Cl)cc2)CC1c1ccc(Cl)cc1 (stereo unspecified) as the molecule, how does the inhibition read?
A: -2.75%

Q: Cc1nc(C2CCCN2)nc2c1CCC(=O)N2CC1CCCCC1 (stereo unspecified) was tested. Which inhibition did it give?
A: 3.63%

Q: Which inhibition does the source give for COc1cccc(Cc2cncc(C(=O)N3CCNC(=O)C3)c2)c1 here?
A: 6.62%

Q: For CN1CCN(c2nc3c(s2)CN(C(=O)c2ccccc2)CC3)CC1, which inhibition is on record?
A: -15.2%

Q: How did the inhibition turn out when CN1CCCCC[C@@H]2[C@@H]1C[C@@H](Cc1ccccc1)N2C(=O)c1cc(C2CC2)[nH]n1 was run?
A: 14.4%

Q: How did the inhibition turn out when Cc1ccc2occ(CC(=O)Nc3sc4c(c3C(=O)NCc3cccnc3)CCCC4)c2c1 was run?
A: 33.6% (active)

Q: CC1(C(=O)NC2CCCC2)Cn2c(cc3ccccc32)C(=O)N1c1ccc(F)cc1 (stereo unspecified) was tested. Which inhibition did it give?
A: 62.5% (active)

Q: How did the inhibition turn out when COc1cc(OC)cc(C(=O)Nc2ccc(S(=O)(=O)Nc3cc(C)on3)cc2)c1 was run?
A: 3.28%

Q: With O=C(CN1CCN(c2ccccc2)CC1)c1ccccc1 as the molecule, how does the inhibition read?
A: -12.9%
